Common to all, as to assay type: functional
Assay [1] deals with Solute carrier family 2, facilitated glucose transporter member 1 (Homo sapiens) (UniProt P11166). In words: ST_JUDE_LEISH: Cytotoxicity at 2uM final concentration against transgenic Leishmania Mexicana promastigotes LmGLUT1 that are glucose transport deficient and complemented with the human glucose transporter GLUT1. Activity is measured by DNA content using SYBR green in vitro.

The target in assay [2] is Hexose transporter 1 (Plasmodium falciparum) (UniProt O97467). The assay is described as follows: ST_JUDE_LEISH: Cytotoxicity at 2uM final concentration against transgenic Leishmania Mexicana promastigotes LmPfHT that are glucose transport deficient and complemented with the Plasmodium falciparum hexose transporter. Activity is measured by DNA content using SYBR green in vitro.

Assay [3] deals with Glucose transporter (Leishmania mexicana) (UniProt O61059). The assay is described as follows: ST_JUDE_LEISH: Cytotoxicity at 2uM final concentration against transgenic Leishmania Mexicana promastigotes LmGT2 that are glucose transport deficient and complemented with the L. Mexicana glucose transporter 2. Activity is measured by DNA content using SYBR green in vitro.

Here are results for 36 compounds from ChEMBL document CHEMBL3433997, “St. Jude Leishmania screening dataset” (2016).

Chain of Solute carrier family 2, facilitated glucose transporter member 1 (Homo sapiens) (P11166 whole entry): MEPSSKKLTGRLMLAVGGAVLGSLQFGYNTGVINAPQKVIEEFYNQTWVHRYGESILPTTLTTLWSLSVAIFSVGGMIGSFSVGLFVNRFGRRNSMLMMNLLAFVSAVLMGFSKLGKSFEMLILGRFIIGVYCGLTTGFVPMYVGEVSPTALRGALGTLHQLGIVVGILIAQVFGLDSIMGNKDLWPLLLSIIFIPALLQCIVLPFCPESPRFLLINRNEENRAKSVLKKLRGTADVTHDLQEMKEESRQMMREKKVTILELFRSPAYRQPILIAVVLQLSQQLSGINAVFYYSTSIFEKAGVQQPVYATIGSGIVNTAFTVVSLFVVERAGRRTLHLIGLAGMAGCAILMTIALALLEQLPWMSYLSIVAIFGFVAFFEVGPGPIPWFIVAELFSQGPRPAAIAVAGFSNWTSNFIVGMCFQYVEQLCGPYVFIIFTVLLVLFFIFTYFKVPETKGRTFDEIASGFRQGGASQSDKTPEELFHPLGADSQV

Consider `CN1CCCC1CCNCc1cccc(-c2cnc(N3CCCC(C)(C)C3)nc2)c1` (stereo not drawn), for which the inhibition in assay [1] is 108%; in assay [2] it was 103%; in assay [3] it was 104%.

For the compound `CN1CCN(CCCNCc2cccc(Nc3nccc(Nc4ccc(Oc5ccccc5)cc4)n3)c2)CC1`, the inhibition worked out at 1.12% in assay [1], 2.79% in assay [2] and 0.79% in assay [3].

As for `Cc1cc(N[C@@H](CC(C)C)C(=O)Nc2ccccc2)nc(NCCc2ccccc2)n1`, the inhibition worked out at 3.68% in assay [1], 2.93% in assay [2] and 0.92% in assay [3].

With `CCCCc1ccc(NC(=O)Nc2cccc(CCNCc3ccccc3)c2)cc1`, the inhibition amounted to 11.8% in assay [1], 11.4% in assay [2] and 10.2% in assay [3].

In the case of `Clc1ccc(-c2cc(-c3csc(NCCN4CCCCC4)n3)on2)cc1`, the inhibition was 6.93% in assay [1], 7.19% in assay [2] and 5.8% in assay [3].

With `Cc1ccc2nc(C)n(C3CCN(C(=O)Cc4ccccc4C)CC3)c2c1`, the figures for the inhibition in assay [1], in assay [2] and in assay [3] were 5.4%, 8.18% and 4.9%, respectively.

With `NC(=O)c1ccccc1OCC(=O)Nc1cccc(-c2ccc(-c3nc4cc(C(F)(F)F)ccc4[nH]3)cc2)c1`, the inhibition amounted to 4.44% in assay [1], 3.99% in assay [2] and 2.79% in assay [3].

Consider `CN(C)CCCN1CCN(C(=O)c2cc3cc(-c4ccccc4)ccc3n2S(=O)(=O)c2ccccc2)CC1`, for which the inhibition in assay [1] was 60.9%; in assay [2] it was 24.3%; in assay [3] it was 2.85%.

Regarding `Cn1c2c(c3ccccc31)CN(CCC1(c3ccc(Cl)c(Cl)c3)CN(C(=O)Cc3ccccc3)CCO1)CC2` (stereo not drawn), the results for the inhibition in assay [1], in assay [2] and in assay [3] were 2.23%, 3.84% and -1.01%, respectively.

Turning to `COc1ccc(C=NN=c2cc(C)[nH]c3ccccc23)cc1OC`, the inhibition came out at 7.8% in assay [1], 9.53% in assay [2] and 2.8% in assay [3].

As for `CC1CCN(Cc2c(O)ccc3c(O)c(-c4nc5ccccc5s4)c(=N)oc23)CC1`, the inhibition in assay [1] is 0.12%; in assay [2], 0.79%; in assay [3] it was -0.56%.

On to `COCCCNc1sc(S(=O)(=O)c2ccccc2)nc1S(=O)(=O)c1ccc(C)cc1`, for which the values for the inhibition in assay [1], in assay [2] and in assay [3] were -0.53%, -2.3% and 1.51%, respectively.

With `N#Cc1cncc(-c2nc3c(N4CCC(N5CCCC5)CC4)cccc3n2CCNCc2ccccc2)c1`, the results for the inhibition in assay [1], in assay [2] and in assay [3] were 0.91%, 0.8% and 3.98%, respectively.

As for `CCc1cc(I)c2c(c1)C(NCCCNc1cc(=O)c3ccccc3[nH]1)CCN2` (stereo not drawn), the inhibition in assay [1] amounted to 2.28%; in assay [2], 4.39%; in assay [3], 1.86%.

With `CCCCCC(=O)N1CCOC(CCN2CCc3c(c4ccccc4n3C)C2)(c2ccc(Cl)c(Cl)c2)C1` (stereo not drawn), the inhibition is 10.5% in assay [1], 7.81% in assay [2] and 9.52% in assay [3].

Regarding `N#Cc1ccc(N/C(=N\c2ccc(-c3ccccc3)cc2)NC2CCCc3ccccc32)c(O)c1` (stereo not drawn), the inhibition was -1.53% in assay [1], 0.81% in assay [2] and -0.07% in assay [3].

Turning to `Cc1ccc2c(=NN=Cc3cccc(F)c3)cc(C)[nH]c2c1`, the figures for the inhibition in assay [1], in assay [2] and in assay [3] were 7.16%, 7.52% and 6.18%, respectively.

For `Cc1cccc2nc(-c3cccc(-c4cccc(CNCCNC(=O)c5ccnn5C)c4)c3)[nH]c12`, the inhibition in assay [1] is -1.89%; in assay [2] it was -1.71%; in assay [3], -2.41%.

Regarding `O=[N+]([O-])c1ccc(Nc2nc(N/N=C/c3ccc(-c4ccc([N+](=O)[O-])cc4)o3)nc(Nc3ccccc3)n2)cc1`, the values for the inhibition in assay [1], in assay [2] and in assay [3] were 0.17%, -3.33% and -5.8%, respectively.

As for `CC(C)c1ccc(C2CCN(CCCCNC(=O)c3ccc(NC(=O)c4ccc(C(F)(F)F)cc4)cc3)CC2)c(O)c1`, the figures for the inhibition in assay [1], in assay [2] and in assay [3] were 4.75%, 3.96% and 1.92%, respectively.

Take `COc1cc(Cc2cnc(N)nc2N)ccc1OCC(=O)Nc1ccc(C)cc1`: the inhibition in assay [1] was 8.4%; in assay [2], 9.26%; in assay [3], 8.92%.

For the compound `C=C(C)CSc1nc2c(c(=O)n1Cc1ccco1)C1(CCCCC1)Cc1ccccc1-2`, the values for the inhibition in assay [1], in assay [2] and in assay [3] were 3.67%, 3.16% and 4.72%, respectively.

For the compound `CCNC(=O)Nc1cccc(-c2cccc(-c3nc4cc(C(F)(F)F)ccc4[nH]3)c2)c1`, the inhibition in assay [1] came out at 10%; in assay [2], 7.8%; in assay [3], 7.55%.

`O=C(Nc1cc(F)cc(-c2cccnc2)c1)c1ccc2c(=O)n(Cc3ccccc3)cnc2c1`: the inhibition in assay [1] was 0.81%; in assay [2] it was 1.52%; in assay [3], -1.46%.

With `CN(c1ccc(NC(=O)c2ccc(F)cc2)cc1)C1CCN(Cc2cccc(F)c2)C1` (stereo not drawn), the inhibition in assay [1] was 1.66%; in assay [2] it was -0.15%; in assay [3], 3.04%.

As to `CSc1nnc2n(Cc3ccccc3)c(=O)c3c(n12)-c1ccccc1CC31CCCCC1`, the inhibition came to 2.53% in assay [1], 0.86% in assay [2] and 0.02% in assay [3].

For the compound `Cn1nccc1C(=O)NCCNCc1ccc(-c2ccc(-c3nc4ccccc4[nH]3)s2)cc1`, the results for the inhibition in assay [1], in assay [2] and in assay [3] were 4.38%, 3.81% and 0.63%, respectively.

With `C/C=C/COc1ccc(-c2c(C)[nH]c(C)c(Cl)c2=O)cc1`, the inhibition in assay [1] amounted to 4.66%; in assay [2], 6.53%; in assay [3], 4.16%.

Regarding `Cc1ccc2c(=NN=Cc3cccc(Cl)c3)cc(C)[nH]c2c1`, the inhibition in assay [1] is 0.92%; in assay [2], 0.93%; in assay [3], 1.04%.

For `CCC1N=C(N)N=C(N)N1OCc1ccc(Cl)c(Cl)c1` (stereo not drawn), the figures for the inhibition in assay [1], in assay [2] and in assay [3] were -0.58%, 0.09% and -0.8%, respectively.

For the compound `OCCN1CCN(Cc2ccc(-c3ccc(-c4nc5cc(F)ccc5[nH]4)cc3)cc2)CC1`, the inhibition was 8.49% in assay [1], 6.23% in assay [2] and 3.78% in assay [3].

Take `CO/C(=C\C=C\c1cc2cc(Cl)c(Cl)cc2[nH]1)C(=O)NC1CC(C)N(C)C(C)C1` (stereo not drawn): the inhibition was -2.9% in assay [1], -0.97% in assay [2] and -1.43% in assay [3].

Turning to `C[C@@H]1CC[C@H](NC(=O)[C@H](CC2CCCC2)NC(=O)N2CCNCC2)C(=O)CN1S(=O)(=O)c1ccccn1`, the figures for the inhibition in assay [1], in assay [2] and in assay [3] were 1.44%, 0.17% and -0.32%, respectively.

In the case of `Cc1cc(NC(=O)Nc2ccc(C#N)cc2)c2ccccc2n1`, the results for the inhibition in assay [1], in assay [2] and in assay [3] were 1.79%, 4.35% and 0.95%, respectively.

Regarding `CCCCNC[C@@H](O)[C@H](Cc1ccccc1)NC(=O)c1cc2c3c(c1)c(CC)cn3CCS(=O)(=O)N2C`, the inhibition in assay [1] amounted to 2.53%; in assay [2], 4.07%; in assay [3], 2.04%.

For the compound `CC(C)(C)SCC(O)Cn1c2ccc(Br)cc2c2cc(Br)ccc21` (stereo not drawn), the results for the inhibition in assay [1], in assay [2] and in assay [3] were 2.07%, 0.65% and -0.28%, respectively.

Usually inhibition stands for the change of the read-out against control, counted positive when it falls.
